In experiment [1] the test system is MCC-13. The experiment can be described thus: qHTS assay to identify novel small-molecules to repurpose for Merkel cell carcinoma treatment (AID 1296009). Further: nearly all actives have a fitted effect of over 60% in size. Particulars: MCC and control cell lines, CellTiter-Glo viability, 72 h; series mostly up to 46 µM. The gist of the method:
(§1)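 Cell viability measured by CellTiter-Glo following 72 hr compound treatment at 37 degree celsius, with NPC and MIPE libraries tested in 8- and 11-point concentration series.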

Experiment [2] deals with MCC-26. The experiment is described as above. Particulars: MCC and control cell lines, CellTiter-Glo viability, 72 h; series mostly up to 46 µM. The essentials: as §1
For experiment [3], the system named is MKL-1. The description is as above. Particulars: MCC and control cell lines, CellTiter-Glo viability, 72 h; series mostly up to 46 µM. The essentials: as §1
Experiment [4] concerns MKL-2. The description is as above. Particulars: MCC and control cell lines, CellTiter-Glo viability, 72 h; series mostly up to 46 µM. The essentials:
as §1

Experiment [5] has as its system NIH3T3. The experiment is described as above. Particulars: MCC and control cell lines, CellTiter-Glo viability, 72 h; at 44.8 µM (top of the series) unless noted. The essentials: as §1
Experiment [6] relates to UISO. The experiment is described as above. Particulars: MCC and control cell lines, CellTiter-Glo viability, 72 h; series mostly up to 46 µM. The essentials: as §1
Experiment [7] relates to WaGa. Described as above. Particulars: MCC and control cell lines, CellTiter-Glo viability, 72 h; series mostly up to 46 µM. The gist of the method:
as §1

For experiment [8], the system named is C33A. The experiment can be described thus: Primary qHTS to identify gynecologic anti-cancer compounds using libraries of approved drugs and bioactive compounds (AID 1345084). Further: nearly all actives have a fitted effect of over 55% in size. Further: potency means the concentration at half of the fitted maximal effect. Particulars: Gynecologic cancer cell panel viability, ATPlite luminescence, 48 h; series mostly up to 57.5 µM. The gist of the method: (§2)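 Luminescence from the ATPlite ATP-monitoring reagent indicates viable cell number; lower signal means cytotoxicity. Cells received compound 16 h after seeding and were exposed for 48 h across five concentrations.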

Experiment [9] relates to CASKI. The experiment is described as above. Particulars: Gynecologic cancer cell panel viability, ATPlite luminescence, 48 h; series mostly up to 57.5 µM. The essentials: as §2
For experiment [10], the system named is Es-2. Described as above. Particulars: Gynecologic cancer cell panel viability, ATPlite luminescence, 48 h; series mostly up to 57.5 µM. The gist of the method: as §2
The test system of experiment [11] is HeLa. The description is as above. Particulars: Gynecologic cancer cell panel viability, ATPlite luminescence, 48 h; series mostly up to 57.5 µM. The essentials: as §2
For experiment [12], the system named is Hek293T. The description is as above. Particulars: Gynecologic cancer cell panel viability, ATPlite luminescence, 48 h, control line for the selectivity index; series mostly up to 57.5 µM. The essentials:
as §2

The subject of experiment [13] is JEG-3. Described as above. Particulars: Gynecologic cancer cell panel viability, ATPlite luminescence, 48 h; series mostly up to 57.5 µM. The gist of the method: as §2
For experiment [14], the system named is OV90. The description is as above. Particulars: Gynecologic cancer cell panel viability, ATPlite luminescence, 48 h; series mostly up to 57.5 µM. The gist of the method: as §2
In experiment [15] the test system is PA-1. The experiment is described as above. Particulars: Gynecologic cancer cell panel viability, ATPlite luminescence, 48 h; series mostly up to 57.5 µM. The gist of the method:
as §2

Experiment [16] relates to SKOV3. The experiment is described as above. Particulars: Gynecologic cancer cell panel viability, ATPlite luminescence, 48 h; series mostly up to 57.5 µM. The gist of the method: as §2
The subject of experiment [17] is Tov-21-G. The description is as above. Particulars: Gynecologic cancer cell panel viability, ATPlite luminescence, 48 h; series mostly up to 57.5 µM. The essentials:
as §2

The test system of experiment [18] is Tov112D. The description is as above. Particulars: Gynecologic cancer cell panel viability, ATPlite luminescence, 48 h; series mostly up to 57.5 µM. The essentials:
as §2

Experiment [19] in a line: Drug repurposing screens with cells derived from glioblastoma tumor samples (AID 1345199). Further: nearly all actives have a fitted effect of over 40% in size. Particulars: GBM patient neurospheres viability, ATP luminescence, 48 h. The essentials:
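Primary testing used CD133+ neurospheres from four GBM patients, seven concentrations, 48 h exposure and ATP-based viability; confirmation added three slower-growing patient lines.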

The test system of experiment [20] is CAOV3. The experiment can be described thus: Primary qHTS to identify gynecologic anti-cancer compounds using libraries of approved drugs and bioactive compounds (AID 1345084). Further: nearly all actives have a fitted effect of over 55% in size. Further: potency means the concentration at half of the fitted maximal effect. Particulars: Gynecologic cancer cell panel viability, ATPlite luminescence, 48 h; series mostly up to 57.5 µM. The essentials: as §2
[21] abbreviates: at 45.9 µM (top of the series), tumour line B.
[22] abbreviates: at 45.9 µM (top of the series), tumour line D.
The mark [23] stands for this setting: at 46 µM (top of the series), tumour line A.
Where [24] appears, read: at 46.1 µM (top of the series), tumour line C.
Where [25] appears, read: at 20 µM (top of the series), tumour line C.
Where [26] appears, read: at 21.2 µM (top of the series), tumour line B.
Setting [27] is: at 21.2 µM (top of the series), tumour line D.

Molecules are shown by their SMILES. Values joined by “and” are separate entries in the source; they are usually repeats but may differ in a detail not shown here. Equal entries are not always repeated. Results filed as inconclusive are left out. The source holds several records for some structures; these can differ, active in one and inactive in another. Active and inactive are the calls of the source. The call rests on the fitted dose curve; in most records, active means well fitted curve in the direction sought with a large enough effect; inconclusive means small, poorly fitted or top-dose-only effect, or another doubt; inactive means no such curve, though single readings can be large; an effect the other way counts as inactive or inconclusive.
On the % scale 0 is the no-effect control and ±100 the full control effect.

In the case of `CC(C)(C(=O)O)c1ccc(C(O)CCCN2CCC(C(O)(c3ccccc3)c3ccccc3)CC2)cc1` (stereo not given), the Potency entry in experiment [1], in [2], in experiment [3], in [4], in experiment [6] and in experiment [7] was “inactive” in each case. The Potency result in experiment [8], in experiment [9], in [10], in [11], in experiment [12] and in experiment [13] was “inactive” throughout. Besides, the Potency entry in experiment [14], in experiment [15], in [16], in experiment [17] and in experiment [18] was “inactive” in each case. In addition, in experiment [5], the compound was classed as inactive. Moreover, the activity, negative = cell killing in [19] (setting [21]) is 0.768% (inactive); in experiment [19] (setting [22]), 0.91% (inactive); in experiment [19] (setting [23]), -18.8% (inactive); in experiment [19] (setting [24]), 14% (inactive).

For the compound `CC1CC(OC(=O)C(O)c2ccccc2)CC(C)(C)N1C` (stereo not given), the Potency entry in experiment [1], in experiment [2], in experiment [3], in experiment [4], in experiment [6] and in experiment [7] was “inactive” in each case. The Potency entry in experiment [8], in [9], in experiment [10], in experiment [11], in experiment [12] and in [13] was “inactive” in each case. In addition, the Potency entry in experiment [14], in experiment [15], in [16], in experiment [17] and in experiment [18] was “inactive” throughout. In experiment [5], the result was inactive. The activity, negative = cell killing is 14.2% (inactive) in [19] (setting [25]); 1.64% (inactive) in experiment [19] (setting [26]); -6.11% (inactive) in experiment [19] (setting [27]); -1.01% (inactive) in experiment [19] (setting [21]); 1.15% (inactive) in experiment [19] (setting [22]); -25.8% (inactive) in [19] (setting [23]). Besides, the activity, negative = cell killing in [19] (setting [24]) was -11% (inactive).

For `CC1(C)[C@@H]2CC[C@@]1(C)C(=O)C2`, the Potency entry in experiment [1], in [2], in [3], in experiment [4], in experiment [6] and in experiment [7] was “inactive” each time. Besides, the Potency result in [8], in experiment [20], in experiment [9], in [10], in [11] and in experiment [12] was “inactive” in each case. The Potency entry in experiment [13], in [14], in experiment [15], in [16], in experiment [17] and in experiment [18] was “inactive” throughout. Also, the results for the activity, negative = cell killing in experiment [19] (setting [21]), in [19] (setting [22]) and in experiment [19] (setting [24]) were -26.7% (inactive), -2.76% (inactive) and -20.2% (inactive), respectively.

Regarding `CC(C)(O)c1ccccc1CC[C@@H](SCC1(CC(=O)O)CC1)c1cccc(/C=C/c2ccc3ccc(Cl)cc3n2)c1`, the Potency result in experiment [1], in [2], in experiment [3], in [4], in experiment [6] and in experiment [7] was “inactive” in each case. Besides, the Potency result in experiment [8], in [9], in experiment [10], in [11], in experiment [12] and in experiment [13] was “inactive” throughout. The Potency result in experiment [14], in experiment [15], in experiment [17] and in experiment [18] was “inactive” throughout. Moreover, the compound was called inactive in experiment [5]. Also, the Potency entry in experiment [16] was “inactive and 35.5 µM (active)”. Moreover, the figures for the activity, negative = cell killing in experiment [19] (setting [21]), in experiment [19] (setting [22]) and in [19] (setting [24]) were -2.34% (inactive), -14.4% (inactive) and -19.5% (inactive), respectively.

`CC(COc1ccccc1)NC(C)C(O)c1ccc(O)cc1` (stereo not given): the Potency entry in experiment [1], in experiment [2], in [3], in [4], in experiment [6] and in experiment [7] was “inactive” throughout. In addition, the Potency entry in [8], in experiment [9], in [10], in experiment [11], in experiment [12] and in experiment [13] was “inactive” throughout. For the same compound, the Potency entry in experiment [14], in [15], in [16], in experiment [17] and in experiment [18] was “inactive” throughout. Moreover, in experiment [5], the call was inactive. Also, the activity, negative = cell killing in experiment [19] (setting [25]) is -3.58% (inactive); in [19] (setting [26]) it was -2.68% (inactive); in [19] (setting [27]), -14.2% (inactive).

These data come from PubChem BioAssay (NCATS).
